# Screening data (PubChem BioAssay)
# Rows were chosen to be rich in hits. Some 3% of all compounds tested hit in one or more screens of this group.
# SENP6 inh – SENP6 protease inhibitors, primary screen, biochemical, luminescence, uHTS; 1.8% of 330,000 active; Sentrin-specific protease 6 (Homo sapiens), Q9GZR1; Recombinant SENP6 catalytic domain, aminoluciferin luminescence; AID 2599, 2010; inhibition, % at 10 µM;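 active = inhibition above about 50% at the single tested dose, limit read from the data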;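 also: plate controls were DMSO wells with enzyme for no effect and DMSO wells lacking enzyme for full effect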
# SENP8 block-1 – SENP8 protease inhibitors, primary screen, biochemical, luminescence; Sentrin-specific protease 8 (Homo sapiens), Q96LD8; purified SENP8, Z-RLRGG-aminoluciferin cleavage; inhibition, % at 10 µM; 1.2% of 330,000 active; AID 2540, 2010; in the data active = inhibition above about 50%
# Target sequence (Q96LD8 whole entry, looked up): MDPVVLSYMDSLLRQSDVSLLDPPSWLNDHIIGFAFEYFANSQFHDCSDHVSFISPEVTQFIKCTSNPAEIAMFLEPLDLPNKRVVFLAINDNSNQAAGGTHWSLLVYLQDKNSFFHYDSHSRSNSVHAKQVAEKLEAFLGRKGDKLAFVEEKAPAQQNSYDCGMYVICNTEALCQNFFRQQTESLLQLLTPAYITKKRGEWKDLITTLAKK
# SENP7 block – SENP7 protease inhibitors, primary screen, biochemical, luminescence, uHTS; inhibition, % at 5 µM; 1.5% of 330,000 active; recombinant SENP7, Z-RLRGG-aminoluciferin luminescence, 40 min; Sentrin-specific protease 7 (Homo sapiens), Q9BQF6;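 active = inhibition above about 50% at the single test dose, limit read from the data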;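 also: plate controls were DMSO with enzyme for no effect and no enzyme buffer wells for full effect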
# Target sequence (Q9BQF6 706-1050 limits assumed): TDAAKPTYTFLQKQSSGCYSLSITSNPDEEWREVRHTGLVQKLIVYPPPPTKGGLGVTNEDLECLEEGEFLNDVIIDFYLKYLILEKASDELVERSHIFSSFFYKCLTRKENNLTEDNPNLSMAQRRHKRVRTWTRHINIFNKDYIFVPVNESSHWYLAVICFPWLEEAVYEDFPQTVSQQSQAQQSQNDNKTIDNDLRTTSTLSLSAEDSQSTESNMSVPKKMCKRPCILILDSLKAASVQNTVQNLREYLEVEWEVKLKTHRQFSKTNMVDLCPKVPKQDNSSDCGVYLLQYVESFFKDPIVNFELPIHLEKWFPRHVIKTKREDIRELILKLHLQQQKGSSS
# C8 TRAIL sens – viability loss with TRAIL in NB7+C8 cells, primary screen, TRAIL sensitizer project, cell-based, ATPlite luminescence; inhibition (viability loss, TRAIL sensitization), % at 10 µM; 1% of 360,000 active;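 active = compounds causing at least 50% loss of cell viability in the single-dose screen, relative to plate controls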
# PPC-1+TRAIL kill – compounds killing PPC-1 cancer cells with TRAIL present, primary screen, TRAIL potentiator project, ATPLite luminescence, uHTS; AID 1443, 2008; cell killing (% activity), % at 4 µM or 5 µM; PPC-1 cells + TRAIL, ATPLite viability luminescence; 0.41% of 220,000 active;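 active = cell killing above 50% in the first pass at 4 µM, then a duplicate retest at 5 µM averaging 50% or more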;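 also: plate controls were cells with TRAIL plus DMSO for no effect and medium-only wells lacking cells for full effect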
# SENP8 block-2 – human SENP8 protease inhibitors, primary screen, biochemical, fluorescence, Nedd8 protein substrate, uHTS | Sentrin-specific protease 8 (Homo sapiens), Q96LD8 | recombinant SENP8 | inhibition, % at 20 µM | 0.64% of 360,000 active; in the data active = inhibition mostly above about 40%, no sharp cut-off; inactive = mostly below about 27%
# Numbers without * were called inactive; i = inactive; / = not tested or not shown.
SMILES,SENP6 inh,SENP8 block-1,SENP7 block,C8 TRAIL sens,PPC-1+TRAIL kill,SENP8 block-2
O=C(CSc1nnc(NC(=O)c2c(F)cccc2F)s1)Nc1ccc(F)cc1,-25.8,-7.7,-12.1,4.5,/,-2.4
CC(=O)N(C)c1ccc(N2CCOCC2)c2c1C(=O)c1ccccc1C2=O,-4.7,1.7,-0.4,21.8,/,32.2
CN(C)c1cccc(/C=C(\C#N)c2ccccc2)c1,54.7*,57.1*,37.2,49.5*,6.1,17.2
Cc1cc(C)nc(N/N=C/c2sccc2C)n1,-14.5,4.6,4.6,1.5,-6.4,2.0
Cc1cc(C)n2c(SCC(=O)NC3CCCCC3)nnc2n1,-2.2,0.2,14.7,-5.0,11.9,-34.3
CCOc1ccc2nc3cc(NCc4ccc(OC)cc4)ccc3c(N)c2c1,50.8*,36.9,41.0,28.5,/,-298.3
O=C(N/N=C\c1ccccc1)c1ccccc1-n1cccc1,-1.2,-4.3,-6.3,-4.6,-1.6,6.7
NC(c1csc(Nc2ccc(C(=O)NCCCO)cn2)n1)c1ccccc1Cl (centres undefined),/,/,/,-17.9,/,-425.2
CC(C)Cn1c(O)c(/C=C2\C=NN=C2c2ccccc2)sc1=S,-20.4,-9.3,-1.0,-4.8,-2.2,40.4*
CC(=O)N(Cc1ccc(F)cc1)C1=C(NCCc2ccccc2)C(=O)c2ccccc2C1=O,47.7,31.2,29.8,89.4*,47.5,76.0*
O=C1C(F)=CC(COC(c2ccccc2)(c2ccccc2)c2ccccc2)OC1n1cc(F)c(=O)[nH]c1=O (centres undefined),/,/,/,89.0*,/,7.4
COc1ccccc1N1C(=O)C(Cl)=C(Nc2ccccc2O)C1=O,/,/,/,3.2,0.7,29.9
Cc1ccccc1C(=O)Nc1sc2c(c1C(=O)O)CCC2,70.2*,56.7*,-8.0,0.1,4.4,-56.2
Cc1cc(C(=O)COC(=O)c2ccc[nH]c2=O)c(C)n1C1CC1,-35.3,-4.1,-3.2,12.8,24.2,5.0
O=c1cc(-c2ccc(O)c(O)c2)oc2ccc3ccccc3c12,95.4*,95.8*,99.3*,74.4*,/,-86.9
O=C(CSc1nc2ccccc2c(=O)n1-c1ccccc1Cl)NC1CCS(=O)(=O)C1 (centres undefined),-15.7,-3.6,3.6,2.5,/,6.7
Cc1ccccc1OCCOC(=O)c1ccc(S(=O)(=O)N2CCCC2)cc1,-5.2,0.3,12.2,0.3,/,3.0
O=C(CNC(=O)c1ccc(Br)o1)OCC(=O)c1cccc([N+](=O)[O-])c1,-2.5,-2.5,6.1,1.3,2.8,9.5
COc1ccc(-n2c(N)c(C(=O)NCc3ccco3)c3nc4ccccc4nc32)cc1,4.3,6.6,3.6,2.2,-2.5,-279.0
COc1cccc(C(=O)Oc2c(CN3CCOCC3)cc(Cl)c3cccnc23)c1,2.2,2.2,0.7,45.6*,14.7,2.6
CCCCCCCCCCCCCCCC[n+]1cccc(C(=O)N(CC)CC)c1,-33.3,-38.5,1.1,48.7,17.5,17.3
CCOC(=O)c1sc(N(Cc2ccccc2)C(=O)CCl)nc1C,-40.5,-6.3,-12.5,86.7*,/,5.2
COC(=O)c1cccc(CC2(C)C(=O)Nc3ccc(OC(F)(F)F)cc32)c1 (centres undefined),/,/,/,-16.9,/,11.6
Cc1oc2c(c1C(=O)c1ccc(Cl)cc1)C(=O)C(=O)c1ccccc1-2,/,/,/,94.4*,14.3,113.4*
COc1ccc2c(c1)CC/C2=N\OC(=O)c1ccccc1OC,68.5*,42.1,67.2*,2.4,21.6,25.0
SMILES,SENP6 inh,SENP8 block-1,SENP7 block,C8 TRAIL sens,PPC-1+TRAIL kill,SENP8 block-2
Cc1ccc(NC(=O)c2noc3c2CCCCC3)cc1,33.5,6.9,18.9,18.0,21.9,9.2
COc1ccc(C(CCN(Cc2ccc(OC)c(OC)c2)C(C)=O)C(C)C)cc1 (centres undefined),1.6,-7.7,-1.2,-2.1,/,10.4
O=C(CCN1C(=O)/C(=C\C=C\c2ccccc2)SC1=S)Nc1ccc(C(=O)O)cc1,59.4*,59.9*,17.6,26.1,/,16.1
Cc1ccc2nc(-c3cc(N)cc(N)c3)oc2c1,25.2,16.0,11.0,75.5*,28.4,-324.1
CC(=O)Nc1ccc(/C=N/Nc2nc3ccccc3[nH]2)cc1,-17.4,-2.6,-6.5,74.6*,11.5,-394.9
N#Cc1ccc(NC(=S)N2CCC3CC2c2cc(-c4ccc5c(c4)OCO5)ccc23)cc1 (centres undefined),/,/,/,-11.0,/,11.4
CCOC(=O)C1(C(F)(F)F)N=C(c2cccnc2)OC(N2CCCCC2)=N1 (centres undefined),-1.5,-14.8,-1.3,-0.8,-6.3,19.7
COc1ccc(OC)c(CN2C(=O)CN(S(C)(=O)=O)CC2(C)C(=O)Nc2c(C)cccc2C)c1 (centres undefined),/,/,/,-10.4,/,1.8
O=C1CCC(=O)N1Cc1c(Cl)cccc1Cl,-8.5,7.4,6.9,2.8,/,-0.9
O=C(/C=C/c1ccc([N+](=O)[O-])cc1)Nc1ncc([N+](=O)[O-])s1,/,/,/,59.5*,17.8,24.0
O=C(NC1CCN(S(=O)(=O)c2cccc(Cl)c2)CC1)C1CCCCC1,-5.5,6.3,-5.6,12.5,/,16.0
O=C1OCCN1c1c(-c2ccccc2)c(-c2cccs2)nc2c(-c3ccccc3)cccc12,-11.0,-2.0,5.2,-7.6,/,i
CSCCC(NC(=O)COc1ccccc1)C(=O)NCCOc1ccc(C)cc1 (centres undefined),-10.9,-14.2,10.7,-1.8,/,4.5
COn1c(SCc2cccc(Cl)c2)nc2ccccc2c1=O,-7.2,1.6,2.2,55.8*,10.8,2.0
Nc1ccc(-c2nc3ccc(-c4nc5ccccc5o4)cc3[nH]2)cc1,-3.4,-4.2,-7.5,4.7,19.8,-474.1
Oc1cc(-c2ccc(N3CCCCC3)nc2)cc2cccnc12,29.3,-2.2,45.5,73.5*,/,i
C=C1C(=O)C23CCC4C(C)(C(=O)OC)CCCC4(C)C2CCC1(O)C3 (centres undefined),/,/,/,89.3*,/,4.7
C#Cc1ccc(NC(=O)C2(C)CCN2C(=O)CC(c2ccccc2)c2ccccc2)cc1 (centres undefined),/,/,/,93.1*,/,14.3
Oc1[nH]c(N=C2N=c3ccccc3=N2)c2ccccc12,/,/,/,65.1*,27.8,16.0
COc1ccc(Cc2nnc(N/N=C/c3ccc(O)cc3O)[nH]c2=O)cc1OC,-13.4,-12.1,-5.4,50.9*,5.2,12.6
CCN1/C(=C/c2ccc3ccccc3[n+]2CC)C=Cc2ccccc21,-1.6,11.5,7.7,58.9*,38.9,42.3*
COc1ccc(C2(OC)Oc3cc(OC)ccc3C(=O)C2(O)OC)cc1 (centres undefined),/,/,/,22.1,/,5.6
